# Measured values from PubChem BioAssay AID1159580 (chemical genetic matrix, 2015).
# Where “and” joins values, the source holds several entries; their conditions need not be identical. Equal entries are not always repeated. The campaign covered roughly 5,500 compounds. About 2,000 (36%) were called active. Not shown: some 18% with an inconclusive outcome. Rule as the data show it: active = normalized growth mostly below about 0.91 (no sharp cut-off); inconclusive = no clear call, values can overlap the other calls; inactive = mostly above about 0.92. The list shows a part of the results. Some structures have more than one record in an assay (separate samples or runs), and their calls can disagree.
# Experiment: chemical genetic growth profiling, strain panel (AID 1159580);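 also: tested at 20 µM; growth read once vehicle control cultures reached saturation at 30 °C; 1 = growth at the plate median or of vehicle wells; lower values mean less growth of the strain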
# Details: S. cerevisiae deletion strains, growth OD
structure (smiles),measurement,setting,value
Fc1ccc(C(c2ccc(F)cc2)N2CCN(C/C=C/c3ccccc3)CC2)cc1,normalized growth,"locus YAL013W, strain DEP1, stronger effect = lower value",0.996 (inactive) and 0.961 (inactive)
same,normalized growth,"locus YAL021C, strain ccr4, stronger effect = lower value",0.625 (active)
same,normalized growth,"locus YAL026C, strain drs2, stronger effect = lower value",0.0836 (active)
same,normalized growth,"locus YAL030W, strain snc1, stronger effect = lower value",0.293 (active)
same,normalized growth,"locus YAL040C, strain CLN3, stronger effect = lower value",1.02 (inactive)
same,normalized growth,"locus YBL061C, strain skt5, stronger effect = lower value",0.214 (active)
same,normalized growth,"locus YBR009C, strain hhf1, stronger effect = lower value",0.263 (active)
same,normalized growth,"locus YBR021W, strain FUR4, stronger effect = lower value",0.978 (inactive)
same,normalized growth,"locus YBR023C, strain chs3, stronger effect = lower value",0.22 (active)
same,normalized growth,"locus YBR171W, strain sec66, stronger effect = lower value",0.662 (active)
same,normalized growth,"locus YBR229C, strain ROT2, stronger effect = lower value",0.989 (inactive)
same,normalized growth,"locus YBR231C, strain swc5, stronger effect = lower value",0.147 (active)
same,normalized growth,"locus YBR279W, strain paf1, stronger effect = lower value",0.488 (active)
same,normalized growth,"locus YCL011C, strain gbp2, stronger effect = lower value",0.221 (active)
same,normalized growth,"locus YCL016C, strain dcc1, stronger effect = lower value",0.234 (active)
same,normalized growth,"locus YCL029C, strain bik1, stronger effect = lower value",0.945 (inactive)
same,normalized growth,"locus YCL061C, strain MRC1 (second series), stronger effect = lower value",0.96 (inactive)
same,normalized growth,"locus YCL069W, strain vba3, stronger effect = lower value",0.18 (active)
same,normalized growth,"locus YCR088W, strain abp1, stronger effect = lower value",0.374 (active)
same,normalized growth,"locus YDL005C, strain med2, stronger effect = lower value",0.263 (active)
same,normalized growth,"locus YDL035C, strain GPR1, stronger effect = lower value",0.976 (inactive)
same,normalized growth,"locus YDL040C, strain nat1, stronger effect = lower value",0.666 (active)
same,normalized growth,"locus YDL074C, strain BRE1, stronger effect = lower value",0.904 (inactive)
same,normalized growth,"locus YDL101C, strain DUN1, stronger effect = lower value",0.973 (inactive)
same,normalized growth,"locus YDL134C, strain PPH21, stronger effect = lower value",0.993 (inactive)
same,normalized growth,"locus YDL185W, strain tfp1, stronger effect = lower value",0.966 (inactive)
same,normalized growth,"locus YDL192W, strain arf1, stronger effect = lower value",0.973 (inactive)
same,normalized growth,"locus YDR001C, strain nth1, stronger effect = lower value",0.442 (active)
same,normalized growth,"locus YDR069C, strain doa4, stronger effect = lower value",0.479 (active)
same,normalized growth,"locus YDR101C, strain arx1, stronger effect = lower value",0.967 (inactive)
same,normalized growth,"locus YDR137W, strain rgp1, stronger effect = lower value",1.01 (inactive)
same,normalized growth,"locus YDR150W, strain NUM1, stronger effect = lower value",0.985 (inactive) and 0.925 (active)
same,normalized growth,"locus YDR159W, strain sac3, stronger effect = lower value",0.15 (active)
same,normalized growth,"locus YDR162C, strain NBP2, stronger effect = lower value",0.966 (inactive)
same,normalized growth,"locus YDR195W, strain ref2",1.05 (inactive)
same,normalized growth,"locus YDR297W, strain sur2, stronger effect = lower value",0.322 (active)
same,normalized growth,"locus YDR318W, strain mcm21, stronger effect = lower value",0.951 (inactive)
same,normalized growth,"locus YDR334W, strain swr1, stronger effect = lower value",0.208 (active)
same,normalized growth,"locus YDR335W, strain msn5, stronger effect = lower value",0.368 (active)
same,normalized growth,"locus YDR363W, strain ESC2, stronger effect = lower value",0.922 (inactive)
same,normalized growth,"locus YDR388W, stronger effect = lower value",0.88 (active)
same,normalized growth,"locus YDR392W, strain spt3, stronger effect = lower value",0.104 (active)
same,normalized growth,"locus YDR502C, strain sam2, stronger effect = lower value",0.988 (inactive)
same,normalized growth,"locus YEL003W, strain gim4, stronger effect = lower value",0.326 (active)
same,normalized growth,"locus YEL037C, strain rad23, stronger effect = lower value",0.215 (active)
same,normalized growth,"locus YEL061C, strain CIN8 (second series), stronger effect = lower value",0.229 (active)
same,normalized growth,"locus YEL061C, strain CIN8, stronger effect = lower value",0.991 (inactive)
same,normalized growth,"locus YER015W, strain faa2, stronger effect = lower value",0.346 (active)
same,normalized growth,"locus YER016W, strain bim1, stronger effect = lower value",0.715 (active)
same,normalized growth,"locus YER110C, stronger effect = lower value",0.974 (inactive)
same,normalized growth,"locus YER111C, strain swi4, stronger effect = lower value",0.663 (active)
same,normalized growth,"locus YER155C, strain BEM2 (second series), stronger effect = lower value",0.736 (active)
same,normalized growth,"locus YER155C, strain BEM2, stronger effect = lower value",1.01 (inactive)
same,normalized growth,"locus YER167W, strain BCK2, stronger effect = lower value",1.01 (inactive)
same,normalized growth,"locus YFR010W, strain ubp6, stronger effect = lower value",0.297 (active)
same,normalized growth,"locus YGL078C, strain dbp3, stronger effect = lower value",0.994 (inactive)
same,normalized growth,"locus YGL086W, strain mad1, stronger effect = lower value",0.999 (inactive)
same,normalized growth,"locus YGL167C, strain pmr1, stronger effect = lower value",1.01 (inactive)
same,normalized growth,"locus YGL173C, strain kem1, stronger effect = lower value",0.794 (active)
same,normalized growth,"locus YGL227W, strain vid30, stronger effect = lower value",0.243 (active)
same,normalized growth,"locus YGL240W, strain doc1, stronger effect = lower value",0.819 (active)
same,normalized growth,"locus YGL248W, strain PDE1, stronger effect = lower value",0.99 (inactive)
same,normalized growth,"locus YGL253W, strain hxk2, stronger effect = lower value",0.0972 (active)
same,normalized growth,"locus YGR078C, strain PAC10, stronger effect = lower value",0.976 (inactive)
same,normalized growth,"locus YGR135W, strain pre9, stronger effect = lower value",0.942 (inactive)
same,normalized growth,"locus YGR229C, strain SMI1, stronger effect = lower value",0.919 (inactive) and 0.24 (active)
same,normalized growth,"locus YGR252W, strain gcn5, stronger effect = lower value",1.07 (inactive)
same,normalized growth,"locus YHR013C, strain ard1, stronger effect = lower value",0.149 (active)
same,normalized growth,"locus YHR027C, strain rpn1, stronger effect = lower value",0.556 (active)
same,normalized growth,"locus YHR030C, strain SLT2, stronger effect = lower value",0.994 (inactive) and 0.988 (inactive)
same,normalized growth,"locus YHR079C, strain IRE1 (second series), stronger effect = lower value",0.972 (inactive)
same,normalized growth,"locus YHR079C, strain IRE1, stronger effect = lower value",0.991 (inactive)
same,normalized growth,"locus YHR094C, strain hxt1, stronger effect = lower value",0.977 (inactive)
same,normalized growth,"locus YHR129C, strain ARP1, stronger effect = lower value",0.992 (inactive)
same,normalized growth,"locus YHR142W, strain chs7, stronger effect = lower value",0.127 (active)
same,normalized growth,"locus YHR200W, strain rpn10, stronger effect = lower value",0.973 (inactive)
same,normalized growth,"locus YIL066C, strain RNR3, stronger effect = lower value",0.965 (inactive)
same,normalized growth,"locus YIL073C, strain SPO22, stronger effect = lower value",1.52 [resistant] (active)
same,normalized growth,"locus YIL125W, strain kgd1, stronger effect = lower value",0.986 (inactive)
same,normalized growth,"locus YIR030C, strain dcg1, stronger effect = lower value",0.98 (inactive)
same,normalized growth,"locus YJL092W, strain hpr5, stronger effect = lower value",0.282 (active)
same,normalized growth,"locus YJL095W, strain BCK1 (second series), stronger effect = lower value",0.0776 (active)
same,normalized growth,"locus YJL095W, strain BCK1, stronger effect = lower value",0.918 (inactive) and 0.981 (inactive)
same,normalized growth,"locus YJL115W, strain asf1, stronger effect = lower value",0.435 (active)
same,normalized growth,"locus YJL129C, strain trk1, stronger effect = lower value",0.215 (active)
same,normalized growth,"locus YJL134W, strain LCB3, stronger effect = lower value",0.983 (inactive)
same,normalized growth,"locus YJL154C, strain vps35, stronger effect = lower value",0.686 (active)
same,normalized growth,"locus YJL164C, strain tpk1, stronger effect = lower value",0.176 (active)
same,normalized growth,"locus YJL166W, strain qcr8, stronger effect = lower value",0.19 (active)
same,normalized growth,"locus YJL168C, strain set2, stronger effect = lower value",0.977 (inactive)
same,normalized growth,"locus YJL187C, strain SWE1 (second series), stronger effect = lower value",0.946 (inactive)
same,normalized growth,"locus YJL187C, strain SWE1, stronger effect = lower value",0.231 (active)
same,normalized growth,"locus YJR043C, strain POL32, stronger effect = lower value",0.983 (inactive)
same,normalized growth,"locus YJR066W, strain TOR1, stronger effect = lower value",0.928 (inactive)
